Among all 5,500 compounds or so, about 2,000 (36%) were called active. Not shown: some 18% with an inconclusive outcome. No stated cut-off is given here; in the data, active means normalized growth mostly below about 0.91 (no sharp cut-off); inconclusive means no clear call, values can overlap the other calls; inactive means mostly above about 0.92. This is one part of the list.
Test: chemical genetic growth profiling, strain panel (AID 1159580);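 further: tested at 20 µM; growth read once vehicle control cultures reached saturation at 30 °C; 1 = growth at the plate median or of vehicle wells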
Conditions: S. cerevisiae deletion strains, growth OD

Measured: normalized growth

NC(N)=NOCC[C@H](N)C(=O)O
inactive: locus YAL013W, strain DEP1, stronger effect = lower value 0.991 | locus YAL021C, strain ccr4, stronger effect = lower value 1.01 | locus YAL026C, strain drs2, stronger effect = lower value 1.01 | locus YAL030W, strain snc1, stronger effect = lower value 1 | locus YBL061C, strain skt5, stronger effect = lower value 1.02 | locus YBR009C, strain hhf1, stronger effect = lower value 1.01 | locus YBR021W, strain FUR4, stronger effect = lower value 1 | locus YBR023C, strain chs3, stronger effect = lower value 1.02 | locus YBR171W, strain sec66, stronger effect = lower value 1.02 | locus YBR229C, strain ROT2, stronger effect = lower value 0.993 | locus YBR231C, strain swc5, stronger effect = lower value 1.02 | locus YBR279W, strain paf1, stronger effect = lower value 1.01 | locus YCL011C, strain gbp2, stronger effect = lower value 1.03 | locus YCL016C, strain dcc1, stronger effect = lower value 1.01 | locus YCL029C, strain bik1, stronger effect = lower value 0.983 | locus YCL061C, strain MRC1, stronger effect = lower value 1.01 | locus YCL069W, strain vba3, stronger effect = lower value 1.01 | locus YCR088W, strain abp1, stronger effect = lower value 1.01 | locus YDL005C, strain med2, stronger effect = lower value 1.01 | locus YDL035C, strain GPR1, stronger effect = lower value 0.985 | locus YDL040C, strain nat1, stronger effect = lower value 1.01 | locus YDL074C, strain BRE1, stronger effect = lower value 1.02 | locus YDL101C, strain DUN1, stronger effect = lower value 0.99 | locus YDL134C, strain PPH21, stronger effect = lower value 0.999 | locus YDL185W, strain tfp1, stronger effect = lower value 0.975 | locus YDL192W, strain arf1, stronger effect = lower value 0.983 | locus YDR001C, strain nth1, stronger effect = lower value 1.01 | locus YDR069C, strain doa4, stronger effect = lower value 1.02 | locus YDR101C, strain arx1, stronger effect = lower value 1.01 | locus YDR137W, strain rgp1, stronger effect = lower value 1.01 | locus YDR150W, strain NUM1, stronger effect = lower value 0.984 | locus YDR159W, strain sac3, stronger effect = lower value 1.01 | locus YDR162C, strain NBP2, stronger effect = lower value 1.02 | locus YDR195W, strain ref2 0.996 | locus YDR297W, strain sur2, stronger effect = lower value 1.01 | locus YDR318W, strain mcm21, stronger effect = lower value 0.983 | locus YDR334W, strain swr1, stronger effect = lower value 1.02 | locus YDR335W, strain msn5, stronger effect = lower value 1.01 | locus YDR388W, stronger effect = lower value 0.999 | locus YDR392W, strain spt3, stronger effect = lower value 1.01 | locus YDR502C, strain sam2, stronger effect = lower value 0.995 | locus YEL003W, strain gim4, stronger effect = lower value 1.02 | locus YEL037C, strain rad23, stronger effect = lower value 1.01 | locus YEL061C, strain CIN8 (second series), stronger effect = lower value 1.02 | locus YEL061C, strain CIN8, stronger effect = lower value 0.992 | locus YER015W, strain faa2, stronger effect = lower value 1.01 | locus YER016W, strain bim1, stronger effect = lower value 1.01 | locus YER110C, stronger effect = lower value 0.984 | locus YER111C, strain swi4, stronger effect = lower value 1.01 | locus YER155C, strain BEM2 (second series), stronger effect = lower value 1.01 | locus YER155C, strain BEM2, stronger effect = lower value 0.978 | locus YER167W, strain BCK2, stronger effect = lower value 0.978 | locus YFR010W, strain ubp6, stronger effect = lower value 1.01 | locus YGL078C, strain dbp3, stronger effect = lower value 0.994 | locus YGL086W, strain mad1, stronger effect = lower value 0.978 | locus YGL167C, strain pmr1, stronger effect = lower value 1.01 | locus YGL173C, strain kem1, stronger effect = lower value 1 | locus YGL227W, strain vid30, stronger effect = lower value 1.02 | locus YGL240W, strain doc1, stronger effect = lower value 1.02 | locus YGL248W, strain PDE1, stronger effect = lower value 0.994 | locus YGL253W, strain hxk2, stronger effect = lower value 1.01 | locus YGR078C, strain PAC10, stronger effect = lower value 1.04 | locus YGR135W, strain pre9, stronger effect = lower value 1.03 | locus YGR229C, strain SMI1, stronger effect = lower value 1.02 | locus YGR252W, strain gcn5, stronger effect = lower value 1.01 | locus YHR013C, strain ard1, stronger effect = lower value 1.04 | locus YHR027C, strain rpn1, stronger effect = lower value 1 | locus YHR030C, strain SLT2, stronger effect = lower value 0.978 | locus YHR079C, strain IRE1 (second series), stronger effect = lower value 0.985 | locus YHR094C, strain hxt1, stronger effect = lower value 0.988 | locus YHR129C, strain ARP1, stronger effect = lower value 0.991 | locus YHR142W, strain chs7, stronger effect = lower value 1.03 | locus YHR200W, strain rpn10, stronger effect = lower value 0.986 | locus YIL066C, strain RNR3, stronger effect = lower value 0.979 | locus YIL073C, strain SPO22, stronger effect = lower value 0.915 | locus YIL125W, strain kgd1, stronger effect = lower value 0.992 | locus YIR030C, strain dcg1, stronger effect = lower value 0.98 | locus YJL092W, strain hpr5, stronger effect = lower value 1.01 | locus YJL095W, strain BCK1 (second series), stronger effect = lower value 1.02 | locus YJL095W, strain BCK1, stronger effect = lower value 1.04 | locus YJL115W, strain asf1, stronger effect = lower value 1.01 | locus YJL129C, strain trk1, stronger effect = lower value 1.03 | locus YJL134W, strain LCB3, stronger effect = lower value 0.987 | locus YJL154C, strain vps35, stronger effect = lower value 1.01 | locus YJL164C, strain tpk1, stronger effect = lower value 1.01 | locus YJL166W, strain qcr8, stronger effect = lower value 1.02 | locus YJL168C, strain set2, stronger effect = lower value 0.988 | locus YJL187C, strain SWE1 (second series), stronger effect = lower value 1.01

— PubChem BioAssay AID1159580 (chemical genetic matrix, 2015)
